Legend:
Assay in all cases: thermal shift delta Tm vs DMSO control; higher = stronger stabilization (binding)
Settings in all cases: 12.5 µM; protein concentration 2 µM
LOC_OS04G57630-cb004 = test system: LOC_OS04G57630-cb004
Procedure, shortened: (§1)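 Purified, E. coli-expressed rice kinase domain constructs were tested by differential scanning fluorimetry in 96-well plates: 19.5 μl of 2 μM kinase in 100 mM potassium phosphate pH 7.5, 150 mM NaCl, 10% glycerol, 5 × SYPRO Orange, plus compound in DMSO. Fluorescence was read from 25°C to 95°C at 0.05°C/s. Melting temperatures came from Boltzmann fits, and the shift is the triplicate mean relative to protein with DMSO alone.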

LOC_OS05G07850-cb002 = test system: LOC_OS05G07850-cb002
Procedure, shortened: as §1

LOC_OS05G16824-cb004 = test system: LOC_OS05G16824-cb004
Procedure, shortened: as §1

LOC_OS05G28520-cb001 = test system: LOC_OS05G28520-cb001
Procedure, shortened: as §1

LOC_OS05G30820-cb001 = test system: LOC_OS05G30820-cb001
Procedure, shortened: as §1

LOC_OS05G43570-cb004 = test system: LOC_OS05G43570-cb004
Procedure, shortened: as §1

LOC_OS06G16330-cb003 = test system: LOC_OS06G16330-cb003
Chain of LOC_OS06G16330-cb003 (as listed by the source): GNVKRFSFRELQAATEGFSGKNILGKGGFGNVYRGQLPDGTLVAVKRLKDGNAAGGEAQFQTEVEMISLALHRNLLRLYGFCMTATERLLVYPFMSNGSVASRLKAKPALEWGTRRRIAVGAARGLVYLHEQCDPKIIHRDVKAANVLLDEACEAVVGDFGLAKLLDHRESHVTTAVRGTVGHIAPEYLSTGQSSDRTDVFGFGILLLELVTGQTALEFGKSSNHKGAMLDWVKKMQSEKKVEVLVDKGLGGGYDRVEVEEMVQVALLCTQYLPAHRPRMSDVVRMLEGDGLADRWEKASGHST
Procedure, shortened: as §1

LOC_OS06G22820-cb001 = test system: T1, LOC_OS06G22820-cb001
T1 sequence (whole entry): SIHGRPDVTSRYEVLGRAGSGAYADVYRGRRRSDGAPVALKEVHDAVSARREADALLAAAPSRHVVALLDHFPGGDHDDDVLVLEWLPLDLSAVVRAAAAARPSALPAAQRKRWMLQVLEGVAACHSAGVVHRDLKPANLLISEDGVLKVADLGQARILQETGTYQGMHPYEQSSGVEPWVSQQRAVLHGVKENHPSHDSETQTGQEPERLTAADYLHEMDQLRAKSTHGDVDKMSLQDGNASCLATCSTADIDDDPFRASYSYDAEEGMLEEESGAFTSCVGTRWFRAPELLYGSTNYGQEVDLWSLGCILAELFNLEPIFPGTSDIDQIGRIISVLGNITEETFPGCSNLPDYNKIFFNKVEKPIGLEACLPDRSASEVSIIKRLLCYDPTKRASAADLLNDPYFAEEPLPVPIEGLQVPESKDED
Procedure, shortened: as §1

LOC_OS07G06570-cb004 = test system: LOC_OS07G06570-cb004
Procedure, shortened: as §1

LOC_OS07G07230-cb001 = test system: LOC_OS07G07230-cb001
Procedure, shortened: as §1

SMILES	thermal shift delta Tm (LOC_OS04G57630-cb004) [°C]	thermal shift delta Tm (LOC_OS05G07850-cb002) [°C]	thermal shift delta Tm (LOC_OS05G16824-cb004) [°C]	thermal shift delta Tm (LOC_OS05G28520-cb001) [°C]	thermal shift delta Tm (LOC_OS05G30820-cb001) [°C]	thermal shift delta Tm (LOC_OS05G43570-cb004) [°C]	thermal shift delta Tm (LOC_OS06G16330-cb003) [°C]	thermal shift delta Tm (LOC_OS06G22820-cb001) [°C]	thermal shift delta Tm (LOC_OS07G06570-cb004) [°C]	thermal shift delta Tm (LOC_OS07G07230-cb001) [°C]
Cc1cccc(CC(=O)N2CCc3c2ccc(-c2cn(C)c4ncnc(N)c24)c3F)n1	1.09	2.24	0.43	0.62	0.47	0.42	1.13	0.75	1.03	1.75
Cc1nc2c(-c3cnc(N)nc3)nc(N3CCOCC3)nc2n1C(C)C	0.5	2.64	0.17	0.5	0.32				1.35	-0.09
Cc1ccc(Nc2nccc(N(C)c3ccc4c(C)n(C)nc4c3)n2)cc1S(N)(=O)=O [Pazopanib]	1.64	7.82	3.43	0.62	0.59	-0.2	4.07	0.36	1.66	0.5
COc1cc2ncnc(Nc3ccc(Cl)cc3F)c2cc1OC	0.21	10.1	2.13	0.86	0.51	0.29	4.29	0.69	1.37	-0.11
NC(=O)c1cnc2[nH]ccc2c1N[C@@H]1[C@@H]2CC3C[C@H]1C[C@@](O)(C3)C2	1.22	12.5	8.26	0.32	2.71	0.73	5.88	0.43	1.29	0.84
CC[C@H](CO)Nc1nc(NCc2ccccc2)c2ncn(C(C)C)c2n1 [Roscovitine (Seliciclib,CYC202)]	-0.29	0.09	-1.49	0.43	0.33	0.28	0.01	0.63	0.88	0.44
COc1cc2c(Oc3ccc4[nH]c(C)cc4c3F)ncnc2cc1OCCCN1CCCC1 [Cediranib (AZD2171)]	0.99	1.23	1.08	-0.22	0.46	0.17	-0.02	0.55	0.63	0.34
CC(C)(C)Cn1c(N)nc2ccc(-c3[nH]c(C(C)(C)C)nc3-c3ccc(F)cc3)nc21	-1.17	1.45	-0.61	0.04	0.34	0.33	0.24	0.34	0.31	0.21
Nc1ncnc2c1c(-c1cnc3[nH]ccc3c1)nn2C1CCCC1	0.91	4.79	1.22	0.54	0.76	1.19	3.18	0.34	0.72	0.21
C=CC(=O)Nc1cc(Nc2nccc(-c3c[nH]c4ccccc34)n2)c(OC)cc1N(C)CCN(C)C	0.51	11	-1.05	0.61	0.72	0.75	6.67	0.58	1.6	0.9
Cc1ncc(CO)c(CO)c1O [Pyridoxine]	-0.04	0.43		-0.11	0.06	0.36	-0.45	0.67	1.06	0.72
COc1ccc2c(Oc3ccc(NC(=O)c4c(C)n(CC(C)(C)O)n(-c5ccccc5)c4=O)nc3)ccnc2c1	1.04	9.73	-1.1	0.15	0.52	1.07	5.11	0.68	0.62	-0.14
CN1CCN(c2cccc(Nc3nc4c(-c5ccc(S(C)(=O)=O)cc5)cccn4n3)c2)CC1	0.63	5.82	6.48	0.11	0.63	0.2	4.09	0.43	0.46	-0.02
Oc1ccc(-c2nc(-c3ccc(F)cc3)c(-c3ccncc3)[nH]2)cc1	0.57	1.26		1.33	0.88	1.13	0.09	0.97	1.08	0.48
CCCCCCCCCCCCCCCCCCOP(=O)([O-])OC1CC[N+](C)(C)CC1 [Perifosine (KRX-0401)]	-0.56	-0.07		-1.23	-0.15	-0.61		0.39	-2.82	-2.65
COc1ccc(Cl)cc1NC(=O)Nc1cc(C)nc2ccccc12	0.07	0.02	0.17	0.38	0.46	0.5	0.31	0.69	0.61	0.62
O=C(NCc1cccc(O)c1)Nc1nc(-c2ccncc2)cs1	1.08	3.27	-3.55	0.81	0.5	1.02	0.47	0.43	1.09	0.35
CC[C@@H]1C(=O)N(C)c2cnc(Nc3ccc(C(=O)NC4CCN(C)CC4)cc3OC)nc2N1C1CCCC1	-0.45	0.42	1.14	0.12	0.28	0.24	0.39	0.4	0.75	0.09
Cc1cc(O)c2c(c1)C(=O)c1cccc(O)c1C2=O [Chrysophanic Acid]	-0.6	1.45		0.74	0.15	-0.12	-0.34	-0.85	1.81	-0.41
Cc1ccc(NC(=O)c2cccc(N(C)C)c2)cc1NC(=O)c1ccc(O)cc1	0.32	0.13	0.14	0.63	0.58	0.61	0.4	0.59	0.77	0.22
Cc1[nH]c(/C=C2\C(=O)Nc3ccccc32)c(C)c1CCC(=O)O [Orantinib (TSU-68, SU6668)]	0.84	9.92	0	0.62	1.03	0.68		0.6	1.28	0.28

Reference: the supplement of paper PMC9694430
